The values below come from PubChem BioAssay (NCI).

About 83,000 compounds went through this panel and 20% of them were active in at least one assay; those are over-represented in the sample as a whole.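 Plates (96-well) were seeded with cells, treated with compound at one concentration, and incubated for 48 hours before percent growth was determined.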 Values without a mark were called inactive. Active and inactive are the calls of the source. How the source made its calls: active means growth percent below 10; inactive means the rest.

This experiment relates to HL-60(TB) leukemia. The experiment is described as follows: NCI-60 one-dose screen, 48 h (100 = growth as untreated, 0 = no growth, -100 = all killed). The note with it: 10 µM unless noted.
As to `O=C1/C(=C\C(Cl)=C/c2ccc([N+](=O)[O-])cc2)SC(=S)N1CCc1ccc(O)cc1`, the growth is 2.21% (active).
With `CC1(C)Cc2c(Br)c(Br)c(Br)c(OCC(O)CN3CCN(c4ccccn4)CC3)c2O1` (stereo not given), the growth was 61.1%.
As to `CCSc1nnc(NC(=O)Cc2ccc(Cl)cc2)s1`, the growth was 96.8%.
On to `Cc1c(O)c(=O)ccn1C1CCC(CC2CCC(n3ccc(=O)c(O)c3C)CC2)CC1` (stereo not given), for which the growth was -0.371% (active).
Take `C=CCn1ccc(=O)nc1SC`: the growth is 96.4%.
The same measure for `COc1ccc(/C=C\C(=O)/C=C/c2ccc(OC)cc2)cc1`: 50.2%; for `CC(C)(C)n1nc(C2CC2)c(Br)c1NC(=O)c1ccccc1F`: 104%.
The same measure for `COc1ccc(-c2nc3ccccc3n3cccc23)cc1`: 104%.
As for `Cn1cc(-c2nc(-c3cn(C)c4ncccc34)cs2)c2ccccc21`, the growth was 28.4%.
`CCSCC1CC(O)(c2ccccc2)CC(c2ccc(F)cc2)O1` (stereo not given): the growth is -31.9% (active).
On to `Cc1ccc(CS/C(=C\c2ccc([N+](=O)[O-])cc2)C(=O)c2ccc(F)cc2)cc1`, for which the growth is 30.4%.
With `Cn1cc(-c2nc(-c3cn(C)c4ncccc34)cs2)c2cc(F)ccc21`, the growth was 30.7%.
The result for `O=C1/C(=C\c2ccc(Br)cc2)CN(C(=O)c2ccccc2F)C/C1=C\c1ccc(Br)cc1` reads 33.6%; that for `CCOC(=O)C1=C(C)N=c2s/c(=C\c3ccccc3O)c(=O)n2C1c1ccc(OC)c2ccccc12` (stereo not given), -48.6% (active).
For the compound `CC(=O)OC[C@]12CCC(C)(C)C=C1[C@H]1CC[C@@H]3[C@@]4(C)CCCNC(C)(C)[C@@H]4CC[C@@]3(C)[C@]1(C)CC2`, the growth is 0.652% (active).
As to `CC(C)(C)n1cc(-c2ccnc(NCCCNS(=O)(=O)c3ccc(Cl)cc3)c2)c(-c2cccc(O)c2)n1`, the growth was -46.1% (active).
The result for `COS(=O)(=O)c1ccc(Br)cc1` reads 122%.
As for `O=C(Nc1ccncc1)C(=O)c1cn(S(=O)(=O)c2ccc(Oc3ccccc3)cc2)c2ccccc12`, the growth was 70.5%.
The same measure for `Cn1ncc2c(Sc3ccc(Cl)cc3)ncnc21`: 81.4%; for `Oc1ccccc1/C=N/c1ccccn1`: 102%; for `CC[C@@H]1O[C@H](O[C@@H](c2cnc[nH]2)[C@H](NC(=O)c2nc([C@H](CC(N)=O)NC[C@@H](N)C(N)=O)nc(N)c2C)C(=O)N[C@H](C)[C@H](O)[C@H](C)C(=O)N[C@@H](C(=O)NCCc2nc(-c3nc(C(=O)NCCCCN=C(N)N)cs3)cs2)[C@@H](C)O)[C@H](O[C@@H]2O[C@H](CO)[C@H](O)[C@H](OC(N)=O)[C@@H]2O)[C@H](C)[C@@H]1C`: 84.4%.
With `N#Cc1c(Nc2ccc(F)cc2)n[nH]c1-c1cccs1`, the growth is 95.3%.
Take `CC(C)(CC(=O)O)CC(=O)O`: the growth was 103%.
The result for `COc1cccc(-c2cc3c(O)cc(C#N)cc3[nH]2)c1` reads 21.3%; that for `COc1ccc(C(=O)c2cc(OC)c(OC)c(OC)c2)cc1/C=C/C(=O)c1ccc(O)cc1`, 14.2%; that for `N#Cc1ccc(O)c(C2=NCC(Cc3ccccc3)O2)c1` (stereo not given), 44%.
Regarding `NC(=O)c1c(NC(=O)c2ccc3c(c2)OCO3)sc2c1CCC(=O)C2`, the growth was -58.3% (active).
Take `C[C@H](Oc1cc(-c2cnn(C3CCNCC3)c2)cnc1N)c1c(Cl)ccc(F)c1Cl`: the growth was 58.3%.
Consider `C/C(Cc1ccc(Cl)cc1)=C(\c1ccc(O)cc1)c1ccc(Cl)cc1`, for which the growth is 95.7%.
On to `c1ccc(Sc2ccccc2)cc1`, for which the growth is 85.8%.
The same measure for `CC(C)c1ccc(/C=N/Nc2nc3ccccc3s2)cc1`: 98%; for `S=c1cnc2ccccc2[nH]1`: 86.4%.
For `Cn1cc(-c2nnc(-c3ccccc3)s2)c2cc(Br)cnc21`, the growth was 103%.
Take `COc1cc2c(/C=C3/C(=O)Nc4ccc(O)cc43)c(Cl)n(Cc3cc(OC)c(OC)c(OC)c3)c2cc1C`: the growth is -33.7% (active).
Take `O=C(/C=C/c1ccc(B(O)O)cc1)/C=C/c1ccc(B(O)O)cc1`: the growth is 21.7%.
Take `O=c1c2cc(F)ccc2sc2c(NCCN3CCCC3)nc3ccccc3c12`: the growth is 91.9%.
In the case of `CCc1cccc2c1S/C(=C/c1ccc(Cl)cc1)C2=O`, the growth was 93.5%.
The same measure for `CCOc1nc(-c2ccccc2)cc2c(O)c(C(=O)N/N=C/c3ccc(O)cc3O)[nH]c(=O)c12`: 19.7%; for `FC(F)(F)c1ccccc1-c1cn2c(ccc3ccccc32)n1`: 48.1%.
With `CCOC(=O)[C@@H]1CSC(CC)=C(C(=O)O)N1`, the growth was -17.3% (active).
